High-throughput results: PubChem BioAssay, several laboratories
This is a sample that favours compounds with a hit; in the whole collection about 2.5% have one here.
rCAG RNA binder: molecules binding r(CAG) RNA repeats | inhibition, % at 3 µM | r(CAG) RNA repeat, TO-PRO-1 dye displacement fluorescence | AID 651821 | 1.3% of 370,000 active;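 active = inhibition above the plate cutoff, the mean of all test compounds on that plate plus 3 SD, cut at about 35% in these data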;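 also: higher means more dye released from RNA so lower well fluorescence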
Exocytosis inh: lytic granule exocytosis inhibition; TALL-104 LAMP-1 surface exposure, flow cytometry; cells stimulated with thapsigargin and PMA; inhibition, % at 10 µM; AID 651702; 0.66% of 360,000 active;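 active = inhibition above about 55%, limit read from the data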
PG9 Ab binder: PG9 antibody binding by small molecule; AID 624416; TR-FRET gp120-PG9 antibody binding; inhibition, % at 6.7 µM; 0.43% of 360,000 active; in the data active = inhibition above about 8.5%
ABCB6 inh 2: inhibitors of human ABC transporter ABCB6. 0.19% of 360,000 active. K562-ABCB6 porphyrin accumulation, flow cytometry, 1 h; stronger effect = lower value. fluorescence ratio to DMSO, % at 10 µM. Q9NP58;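 active = fluorescence ratio to DMSO below 75%, the collection mean minus 3 SD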;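 also: signal is porphyrin accumulated inside mitochondria; lower ratio means ABCB6 inhibition with less porphyrin fluorescence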
Target sequence (Q9NP58 whole entry, looked up): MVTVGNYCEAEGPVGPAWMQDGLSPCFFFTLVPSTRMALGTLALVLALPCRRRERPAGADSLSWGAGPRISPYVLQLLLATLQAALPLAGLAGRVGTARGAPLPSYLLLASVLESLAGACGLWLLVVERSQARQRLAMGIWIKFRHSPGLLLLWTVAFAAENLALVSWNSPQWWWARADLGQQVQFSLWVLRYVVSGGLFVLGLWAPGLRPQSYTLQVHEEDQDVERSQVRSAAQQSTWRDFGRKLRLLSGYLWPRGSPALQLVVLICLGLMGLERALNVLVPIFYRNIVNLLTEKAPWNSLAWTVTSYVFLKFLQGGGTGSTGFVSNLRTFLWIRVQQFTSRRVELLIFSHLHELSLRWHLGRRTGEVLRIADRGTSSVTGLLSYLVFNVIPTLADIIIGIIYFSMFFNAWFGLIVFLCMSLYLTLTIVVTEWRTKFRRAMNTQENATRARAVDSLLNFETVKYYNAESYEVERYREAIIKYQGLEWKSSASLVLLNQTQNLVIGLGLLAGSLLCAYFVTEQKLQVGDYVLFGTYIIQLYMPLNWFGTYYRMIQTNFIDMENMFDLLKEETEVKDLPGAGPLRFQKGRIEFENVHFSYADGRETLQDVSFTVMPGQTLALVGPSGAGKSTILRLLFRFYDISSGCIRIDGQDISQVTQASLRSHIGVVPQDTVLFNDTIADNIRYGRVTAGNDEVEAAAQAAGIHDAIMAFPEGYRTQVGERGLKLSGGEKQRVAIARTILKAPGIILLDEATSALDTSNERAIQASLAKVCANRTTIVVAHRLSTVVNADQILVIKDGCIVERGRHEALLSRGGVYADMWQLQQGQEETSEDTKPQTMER
Granule exo CP1: blocks lytic granule exocytosis; shares compounds with Exocytosis inh; TALL-104 cells, LAMP-1 externalization, flow cytometry; stimulated with PMA plus thapsigargin; inhibition, % at 10 µM; 11% of 1,500 active; AID 651954; in the data active = inhibition above about 60%
A number is an active result; – = inactive; · = not tested or not shown.

SMILES	rCAG RNA binder	Exocytosis inh	PG9 Ab binder	ABCB6 inh 2	Granule exo CP1
O=C(NCc1cc(Cl)cc(Cl)c1)c1csc([C@@H]2C[C@H](O)[C@@H](CO)O2)n1	–	–	–	–	·
COc1ccccc1NC(=O)CNC(c1ccccc1)c1ccccc1	–	76.6	–	–	–
Cc1cc(C)c2sc(N(CCCN(C)C)C(=O)c3ccc(S(=O)(=O)N4CCCc5ccccc54)cc3)nc2c1	–	58	–	–	–
S=c1[nH]nc(COc2ccccc2)n1/N=C/c1ccncc1	–	–	–	–	·
O=C(NCc1cccnc1)/C(=C\c1ccc(-c2ccc(Br)cc2)o1)S(=O)(=O)c1ccccc1	–	83	–	–	–
CCCCC[C@H](C)N1C[C@H](COCc2ccccc2)Oc2cc(N3CC[C@@H](N(C)C)C3)ccc2S1(=O)=O	–	64	–	–	–
c1ccc(Nc2nc(NCc3ccco3)c3ccccc3n2)cc1	–	77	–	–	–
O=C(O)c1ccc(COc2ccccc2/C=C2\NC(=O)N(Cc3ccc(F)cc3)C2=O)cc1	–	–	–	–	·
CC(=O)N1CCN(C(=O)c2ccc(NS(=O)(=O)c3ccc4[nH]c(=O)[nH]c4c3)cc2)CC1	–	–	–	–	·
CCC(CO)Nc1cccc2c1S(=O)(=O)N(Cc1cn(Cc3ccc(F)cc3)nn1)Cc1ccccc1O2 (stereo unspecified)	–	·	·	·	·
O=C(CCN1CCN(c2ccccc2)CC1)c1ccc(Cl)cc1	–	79	–	–	–
CC(C)(C)C1CCC(=O)N(CCOc2ccccc2)CC1 (stereo unspecified)	–	67	–	–	–
O=c1c2ccccc2sn1-c1ccc(Cl)cc1	–	79	–	–	104
O=C(CNCc1ccc(Cl)cc1)Nc1cc(S(=O)(=O)N2CCCC2)ccc1Cl	–	77	–	–	–
COc1ccc(S(=O)(=O)c2c(O)cc(C)c(NS(=O)(=O)c3ccccc3)c2C)cc1	–	70	–	–	–
COc1cccc(-n2c(=O)n(Cc3ccccc3)c(=O)c3[nH]cnc32)c1C	–	–	–	–	·
Cc1ccc(C)c(N(CC(=O)NC2CCCC2)C(=O)CCC(=O)Nc2nccs2)c1	–	78	–	–	–
C=CCn1c(=NC(=O)CC)n(C)c2ccccc21	–	–	–	–	·
COc1cccc(-c2cnc3c(NC(C)=O)cc(-c4ccsc4)cn23)c1	–	77	–	–	91
COc1ccc(CCNC(=O)CCS(=O)(=O)Cc2ccccc2C)cc1OC	–	–	–	–	·
COc1ccccc1N(CC(=O)Nc1ccc(Cc2ccncc2)cc1)S(=O)(=O)c1ccccc1	–	66	–	–	–
NC(Cc1ccccc1)c1csc(Nc2ccc(C(=O)c3ccccc3)cc2)n1 (stereo unspecified)	–	–	–	–	·
CCOC(=O)c1c(NC(=O)c2ccn(CC)n2)sc2c1CCC2	–	80	–	–	–
O=C(Nc1ccccn1)C1CCCN1S(=O)(=O)c1ccc(Cl)cc1 (stereo unspecified)	–	–	–	–	·
COc1ccc(/C=C2\SC(=Nc3ccccc3OC)NC2=O)cc1	–	–	–	–	·
SMILES	rCAG RNA binder	Exocytosis inh	PG9 Ab binder	ABCB6 inh 2	Granule exo CP1
CCOC(=O)Cn1c(=N)n(CCOc2ccc(Br)cc2)c2ccccc21	–	66	–	–	–
Cc1ccc2[nH]c3c(=O)n(N)c(C)nc3c2c1	–	–	–	–	·
Cc1ccc(-n2sc3ccccc3c2=O)cc1	–	74	–	–	–
COc1ccc(/C=C2/SC(=S)N(CC(=O)O)C2=O)cc1OCc1ccc(Cl)cc1	–	–	–	–	·
CCc1nnc(NC(=O)CSc2nc(-c3ccccc3)nc3ccccc23)s1	–	–	–	–	·
CC(=NNC(=O)c1cccc(S(=O)(=O)N2CCCC2)c1)c1ccccc1	–	–	–	–	·
NC(=O)c1ccc[n+](CC(=O)c2ccc(F)cc2)c1	–	–	–	–	·
COc1cccc(C2C(C(=O)c3cccs3)=C(O)C(=O)N2CCN2CCOCC2)c1 (stereo unspecified)	–	–	–	–	·
Clc1ccc(-c2csc(NCC3CCCO3)n2)cc1 (stereo unspecified)	–	·	–	·	·
CCC(C)n1nnc2c(=O)oc3ccccc3c21 (stereo unspecified)	·	–	·	–	·
COc1ccc2nc(C)cc(SCC(NC(C)=O)C(=O)OC(C)C)c2c1 (stereo unspecified)	–	–	–	–	·
Cc1ccc(NC(=O)CSc2nc(=O)n(Cc3ccncc3)c3c2CCC3)c(C)c1	–	59	–	–	–
CCn1c2c(c3cc(OCC(C)C)ccc31)CCCC2=O	–	58	–	–	–
CNC(=O)c1ccc(-c2ccc(F)cc2)s1	–	–	–	–	·
COCCNC(=S)N1CCC2CC1c1c(Cl)cccc12 (stereo unspecified)	–	–	–	–	·
O=C(CCN1CCN(c2ccc([N+](=O)[O-])cc2)CC1)c1ccc(Cl)cc1	–	84	–	–	–
Cc1csc(NC(=O)CCCSc2nc3ccccc3s2)n1	–	–	–	–	·
O=C(CSc1nc(CCC2CCCC2)nc2ccccc12)NCc1ccc2c(c1)OCO2	–	–	–	–	·
COC(=O)c1ccccc1NS(=O)(=O)c1ccc(Cl)nc1	–	86	–	–	–
O=C(O)c1cccc(CSc2nnc(-c3ccc(Cl)cc3)o2)c1	–	–	–	–	·
COc1ccc(S(=O)(=O)Nc2ccc(O)c3ccccc23)cc1	–	87	–	–	–
Cc1cc(C)c2c(=O)n3c(nc2c1)C(CC(C)C)NC(=O)c1cccnc1-3 (stereo unspecified)	–	–	–	–	·
Cc1nc(-c2ccc(NC(=O)c3ccco3)cc2)cs1	–	–	–	–	·
CC(C)(C)c1nc2c(s1)CCc1onc(-c3ccc(Cl)cc3)c1-2	–	–	–	–	·
Oc1c(CN2CCOCC2)ccc2ccccc12	–	86	–	–	–
SMILES	rCAG RNA binder	Exocytosis inh	PG9 Ab binder	ABCB6 inh 2	Granule exo CP1
O=C(c1cc(=O)[nH]c2ccccc12)N1CCN(c2ccccc2)CC1	–	–	–	–	·
Cc1ccccc1Nc1nc(N)nc(COC(=O)c2ccc(S(=O)(=O)N(C)C)cc2)n1	–	63	–	–	–
CC(=O)N1c2ccc(S(=O)(=O)N3CCCC3)cc2CC1C(=O)NCc1ccccc1F (stereo unspecified)	–	–	–	–	·
CCCN(C(=O)COC(=O)CNC(=O)c1ccc2ccccc2c1)c1c(N)n(Cc2ccccc2)c(=O)[nH]c1=O	–	–	–	–	·
CCN(Cc1ccccc1)CC(O)COC(c1ccc(OC)cc1)c1ccc(OC)cc1 (stereo unspecified)	–	66	–	–	–
CC(=C1N=C(c2ccccc2)OC1=O)c1cccs1	–	·	–	·	·
COc1ccc(N(CC(=O)NCCSc2ccccn2)S(=O)(=O)c2ccccc2)c(OC)c1	–	65	–	–	101
